Bioassay records as filed in PubChem.
UGM FP inh = blocks M. tuberculosis UGM enzyme. inhibition, % at 10 µM. purified UGM, fluorescence polarization probe displacement. 320,000 tested, 0.06% active. P9WIQ1; in the data active = inhibition above about 10%, passing the limit was not always enough
Target sequence (P9WIQ1 whole entry, looked up): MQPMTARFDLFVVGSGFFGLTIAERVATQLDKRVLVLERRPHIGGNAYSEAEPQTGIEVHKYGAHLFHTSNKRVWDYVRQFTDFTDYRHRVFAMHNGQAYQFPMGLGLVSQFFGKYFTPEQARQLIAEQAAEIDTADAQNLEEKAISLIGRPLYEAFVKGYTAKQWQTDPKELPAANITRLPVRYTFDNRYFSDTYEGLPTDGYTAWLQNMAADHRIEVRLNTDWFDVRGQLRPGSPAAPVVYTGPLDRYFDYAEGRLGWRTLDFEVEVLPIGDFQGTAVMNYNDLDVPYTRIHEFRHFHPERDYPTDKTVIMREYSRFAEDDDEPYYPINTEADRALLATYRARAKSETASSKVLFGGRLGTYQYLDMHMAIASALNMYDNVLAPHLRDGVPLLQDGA
Mtb bLac sens = beta-lactam sensitization of Mtb H37Rv; M. tuberculosis H37Rv growth with meropenem, percent inhibition; inhibition, % at 25 µM; 330,000 tested, 0.27% active; call rule not given here;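 note: growth measured after seven days incubation then overnight dye step; 0% = bacteria only wells and 100% = bacteria with antibiotic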
FadD28 binding = inhibitors of Mycobacterium tuberculosis FadD28 bisubstrate binding; inhibition, % at 12.5 µM; FadD28 bisubstrate probe binding, fluorescence polarization; 360,000 tested, 0.22% active; in the data active = inhibition above about 8.5%, passing the limit was not always enough
Y pestis TopoI = Y. pestis Topo-I inhibition via cleavage products. AID 504884. Y. pestis Topo-I cleavage product accumulation, plate reader. 360,000 tested, 0.064% active. activity, % at 10 µM; in the data active = activity above about 50%, passing the limit was not always enough
Rv3671c inh = inhibitors of M. tuberculosis serine protease Rv3671c; inhibition, % at 5.96 µM; 320,000 tested, 0.048% active; P9WHR9; AID 2606; in the data active = inhibition above about 38%;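 note: extracellular domain of Rv3671c used as enzyme; 0% = enzyme with DMSO and 100% = no enzyme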
PfHsp40 yeast = rescue of PfHsp40-mediated yeast toxicity | S. cerevisiae expressing PfHsp40, growth rescue, ATP luminescence | growth rescue, % at 12.5 µM | 340,000 tested, 0.68% active | AID 504582; in the data active = growth rescue above about 28%, passing the limit was not always enough;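 note: yeast W303a lacking pdr1 and pdr3 grown in galactose medium; growth measured after three days at 30 °C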
The depositor's hits bear a star; nt = not tested or not shown. The list is not random: actives were taken first. Their share in the collection is about 0.98%.

SMILES	UGM FP inh	Mtb bLac sens	FadD28 binding	Y pestis TopoI	Rv3671c inh	PfHsp40 yeast
Cc1c(Cc2ccccc2)[n+](=O)c2ccccc2n1[O-]	nt	nt	-2	5	nt	nt
COc1ccccc1CNC(=O)Nc1nc(C(N)Cc2ccc(Cl)cc2)cs1 (configuration not stated)	nt	nt	-4	1	nt	nt
COc1ccc(Nc2nc(-c3cccs3)nc3ccccc23)cc1	0	50	-2	-29	-22	3
CCc1cc(-c2[nH]ncc2-c2ccc([N+](=O)[O-])cc2)c(O)cc1OC	-2	-3	-5	-4	3	360*
CCOC(=O)Cc1csc(SCC(=O)Nc2cc(Cl)ccc2Oc2ccccc2)n1	0	-2	-1	68*	-8	0
O=C1C(=O)C(Cl)=C(Cl)C(Cl)=C1Cl	nt	nt	11*	nt	nt	nt
c1ccc2c(c1)nnn2Cn1nnc2ccccc21	nt	nt	-3	4	nt	nt
C/C(=N\NC(=S)NC1CCCCC1)c1c(F)cccc1F	-2	78	0	21	2	45*
CCN(CC)c1ncnc2c1ncn2[C@H]1CN(Cc2ccccc2)C[C@@H](COC(C)=O)O1	nt	nt	0	21	nt	nt
O=c1[nH]c(=O)n(C2OC(CO)C(O)C2O)cc1F (configuration not stated)	nt	nt	-2	5	nt	203*
C[C@H]1C[C@H]2[C@@H]3CCC4=CC(=O)C=C[C@]4(C)[C@@]3(Cl)[C@@H](O)C[C@]2(C)[C@@]1(O)C(=O)CO	3	-1	-3	-4	7	36*
CCOc1ccccc1N1C(=O)CN(Cc2ccc(OC)c(OC)c2)C1=S	0	8	-3	-4	1	0
OC(c1cc(F)cc(Cl)c1)c1ncc(-c2cccc(C(F)(F)F)c2)[nH]1 (configuration not stated)	nt	nt	-7	-19	nt	nt
CC(=O)C1=CCC(c2ccc(C)cc2)N(S(=O)(=O)c2ccc(Cl)cc2)C1 (configuration not stated)	nt	nt	-3	nt	nt	nt
CCN1CCN(Cc2ccc(NC(=O)c3cc(NC(=O)c4cc(-c5ccc(OC)cc5)n[nH]4)cc(OC)c3)cc2C(F)(F)F)CC1	1	100	67*	-7	-210	-2
Cc1noc(NS(=O)(=O)c2ccc(NC(=O)Nc3ccc(Cl)c(Cl)c3)cc2)c1C	5	-7	31*	-11	-31	0
CCc1ccc(N2C(=O)CN(Cc3ccc(OC)c(OC)c3)C2=S)cc1	-2	2	-1	10	-3	31*
COc1ccc(NC(=O)NS(=O)(=O)c2ccc(C)cc2)cn1	67*	19	0	-1	nt	-1
COc1ccc(Nc2ncc(C#N)c(N)n2)c(OC)c1	1	-3	-2	-3	6	66*
COc1ccc(-c2csc(Nc3ccc(S(=O)(=O)Nc4cc(C)on4)cc3)n2)cc1	4	19	10*	1	7	-1
COc1cccc(C=NN(C)c2c([N+](=O)[O-])cc(C(F)(F)F)cc2[N+](=O)[O-])c1O	nt	nt	1	nt	nt	nt
C=CC[C@@H](Cc1ccc(F)cc1)C(=O)OC[C@@H]1CCCN1C(=O)[C@H](CC=C)CC(=O)N(CCO)Cc1ccccc1	3	2	-4	16	2	37*
Cc1ccc(C)c(C(=O)CN2C(=O)NC3(CCCCCCC3)C2=O)c1	0	3	-1	4	-4	-1
Cc1ccc(Cc2c(C3CCCCC3)nc3cc(C)c(Br)c(C)n23)cc1	nt	nt	-5	nt	nt	nt
COCCCNC(=O)CSc1nc2cc(C(=O)NCCOC)ccc2c(=O)n1Cc1ccc2c(c1)OCO2	-1	-3	-1	9	-14	0
CC(C)CC1C(=O)N(Cc2cn(CCC3OCCO3)nn2)CCS(=O)(=O)N1Cc1ccc(-c2ccncc2)cc1 (configuration not stated)	nt	nt	-2	12	nt	nt
O=S(=O)(Nc1cccc2c1CCCC2)c1ccc(Cl)cc1	0	-1	-1	9	-7	42*
Cn1nc(C(F)(F)F)c(/C=N/OC(=O)c2ccccc2Cl)c1SCc1ccc(Cl)cc1	-2	-5	0	35	-4	52*
COc1ccc(/C=C2/NC(=O)N(CC(=O)Nc3cccc(C)c3)C2=O)cc1O	1	1	18*	-8	-3	-1
Cc1ccc(CSCCNC(=O)c2ccc(C)cc2)cc1	1	1	2	-8	5	nt
